Experimental data published in PubChem BioAssay AID1030 (National Center for Advancing Translational Sciences (NCATS), 2008).
Out of some 220,000 compounds screened, about 16,000 (7.3%) were called active. Roughly 25% stayed inconclusive and do not appear here. Calls come from the whole dose curve; as a rule, active = well fitted inhibition curve with a large enough effect (not every such curve was filed as active); inconclusive = small, poorly fitted or top-dose-only effect, or another doubt; inactive = no such curve, though single readings can be large or run the other way. The list comes from a sample in which actives are over-represented; it also holds similar structures and randomly drawn compounds.

Target: Aldehyde dehydrogenase 1A1 (Homo sapiens) (UniProt P00352)
Experiment: qHTS Assay for Inhibitors of Aldehyde Dehydrogenase 1 (ALDH1A1);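 for activity, negative = inhibition: plate controls were no enzyme wells and a reference inhibitor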
Settings: Purified ALDH1A1, NADH fluorescence, propionaldehyde substrate; series mostly up to 75.3 µM; activity, negative = inhibition: at the top concentration
Potency is the fitted concentration of half-maximal effect.

Chain of Aldehyde dehydrogenase 1A1 (Homo sapiens) (P00352 whole entry, looked up): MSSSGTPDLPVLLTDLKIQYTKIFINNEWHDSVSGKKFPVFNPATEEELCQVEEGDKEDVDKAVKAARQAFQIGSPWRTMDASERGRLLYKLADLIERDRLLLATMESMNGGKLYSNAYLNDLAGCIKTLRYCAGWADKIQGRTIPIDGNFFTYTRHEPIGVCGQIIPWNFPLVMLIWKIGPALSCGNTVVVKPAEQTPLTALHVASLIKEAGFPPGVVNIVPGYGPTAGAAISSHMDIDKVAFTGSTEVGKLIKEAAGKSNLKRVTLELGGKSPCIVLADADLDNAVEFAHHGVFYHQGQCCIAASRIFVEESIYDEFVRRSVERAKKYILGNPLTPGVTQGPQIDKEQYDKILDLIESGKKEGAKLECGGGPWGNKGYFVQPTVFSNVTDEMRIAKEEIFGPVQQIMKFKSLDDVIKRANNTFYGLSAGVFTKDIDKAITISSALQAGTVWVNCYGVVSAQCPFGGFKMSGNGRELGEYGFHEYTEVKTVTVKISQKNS

activity, negative = inhibition, inactive:
COc1ccccc1-c1nnc(NC(=O)c2cccc(N3C(=O)CCC3=O)c2)o1 -5.89%, Cc1cccc(NC(=S)NCCN(C2CCCCC2)C2CCCC2)c1 2.22%, COC(=O)C1=C(C)NC(=O)/C1=C/c1ccc(CNS(=O)(=O)c2ccc(C)cc2)o1 -9.6%, O=C(Nc1cccc(Cl)c1)c1cc([N+](=O)[O-])ccc1N1CCN(CCO)CC1 -7.69%, O=C(Nc1cccc2ncccc12)c1ccc(-c2ccc(Cl)cc2Cl)o1 12.5%, COc1ccc(C(=O)CSc2nccc(=O)[nH]2)cc1 -7.29%, Cc1ccc(S(=O)(=O)N2CCOCC2)cc1C(=O)OC1CCCCC1=O (stereo not given) -0.864%, FC(F)(F)c1cc(-c2ccco2)nc(N2CCOCC2)n1 0.194%, CCOC(=O)c1c(C)oc2cc(Br)c(OCC(N)=O)cc12 2.21%, Cn1c(CNc2nc(-c3ccccc3)cs2)nnc1SCC(=O)c1ccccc1 -7.61%, CC1CCCN(CCOCCOc2ccccc2-c2ccccc2)C1 (stereo not given) -14%, CCOC(=O)c1ccc(NC(=O)C2CC(=O)Nc3nc4ccccc4n32)cc1 (stereo not given) 12.3%, CC(C)(C)NC(=O)CN(C(=O)c1csnn1)c1ccccc1-c1ccccc1 3.31%, CCCCN(CC)C(=O)c1ccc2c(c1)OCO2 -5.91%, CCCC1NC(=S)NC(C)=C1C(C)=O (stereo not given) -5.57%, Cc1cccc(C)c1NC(=O)Nc1ccccc1-n1ccnc1 0.169%, Cc1ccnc(N)c1 -5.54%, CC(=O)N1CC(C)c2scc(C)[n+]2-c2ccccc21 (stereo not given) 15.2%, Cc1cccc(N(CC(=O)N2CCOCC2)S(C)(=O)=O)c1 -2.38%, CCCn1c(SCC(=O)Nc2c(C)cccc2C)nnc1C(C)C 8.79%, O=C(Nc1ccccc1-c1ccccc1)c1cccs1 -9.88%, CCn1cc(CN2CCCC(CNS(=O)(=O)Cc3ccccc3)C2)cn1 (stereo not given) 5.21%, Cc1nnc(SCC2=C(C(=O)O)N3C(=O)C(NC(=O)Cn4nc(C)c(Cl)c4C)C3SC2)s1 (stereo not given) 3.56%, O=c1ccn([C@@H]2O[C@H](COP(=O)(O)OP(=O)(O)OP(=O)(O)O)[C@@H](O)[C@H]2O)c(=O)[nH]1 6.39%, Cc1ccc(S(=O)(=O)N(C)c2ccc(OCC(=O)NC3=NCCS3)cc2)cc1 -3.62%, Cc1cn(C2OC[C@@H](O)[C@@H]2CO)c(=O)[nH]c1=O (stereo not given in full) 9.87%, Cc1nn(CC(=O)Nc2ccc(C#N)cc2)c(C)c1[N+](=O)[O-] -1.5%, Cc1cc(C)cc(OCC(=O)NNC(=O)CCN2C(=O)c3ccccc3C2=O)c1 -8.44%, CN(C)CCCN(C(=O)COc1ccccc1)c1nc2c(Cl)cccc2s1 2.64%, CCO[C@H]1OC(C(=O)O)=C[C@@H](C2CCCCC2)[C@@H]1CCCO -0.479%, C/C(=N/NC(=O)c1ccn(C)n1)c1ccncc1 3.35%, C=C(C(C)=O)C(O)c1cccs1 (stereo not given) -5.62%, CCC1(C)Cc2c(sc3nnn(CC(=O)Nc4ccc(Cl)cc4)c(=O)c23)CO1 (stereo not given) 1.5%, O=C(Nc1ccc(Br)cn1)c1ccc([N+](=O)[O-])cc1Cl -6.95%, CSc1ncccc1C(=O)Nc1nc2ccc(F)cc2s1 -6.44%, CCN(CC)CCCNC(=O)c1ccc2c(=O)n(Cc3ccc4c(c3)OCO4)c(=S)[nH]c2c1 -10.2%, CC(=O)Nc1ccc(NC(=O)COc2ccc(S(=O)(=O)NC(C)c3ccccc3)cc2)cc1 (stereo not given) 7.35%, CCOC(=O)/C(=N\Nc1ccccc1[N+](=O)[O-])c1csc(Nc2ccccc2)n1 -14.7%, O=C(Cn1c(=S)nc2ccccn21)N1CCc2ccccc2C1 -9.63%, Cn1ncc(N2CCN(S(=O)(=O)c3ccc(Br)cc3)CC2)c(Cl)c1=O 9.36%, CC(CC(=O)N1CCN(c2ccccc2)CC1)c1ccccc1 (stereo not given) 13.1%, OCCC1CN(Cc2cccc(O)c2)CCN1CCc1ccccc1 (stereo not given) 14.4%, COc1ccc(NS(=O)(=O)c2ccc(NC(=S)NC(=O)/C=C/c3ccc(C)cc3)cc2)nn1 -5.99%, COc1cc(CCC(=O)OCC(=O)Nc2cccc(S(N)(=O)=O)c2)cc(OC)c1OC -5.58%, O=C(CN1C(=O)NC2(CCCCCC2)C1=O)NCc1cccs1 -0.321%

Potency, active:
O=S(=O)(Nc1cc(S(=O)(=O)N2CCOCC2)ccc1N1CCCC1)c1cccs1 0.398 µM, O=C(NCc1ccc(Cl)cc1)c1cc(=O)nc2sc(-c3ccccc3)nn12 5.01 µM, COc1cc2c(cc1/C=C1/NC(=O)N(c3ccccc3)C1=O)OCO2 3.98 µM, COc1ccc(C(=O)NC(=S)NNC(=O)CCc2ccccc2)cc1 25.1 µM, COc1ccc(N2C(=O)CC(Nc3ccc(F)cc3)C2=O)c([N+](=O)[O-])c1 (stereo not given) 17.8 µM, COc1cc(NC(=S)NNC(=O)CC(C)C)c(OC)cc1Cl 25.1 µM, CCS(=O)(=O)c1ccc2oc(SCC(=O)N3c4ccccc4CC3C)nc2c1 (stereo not given) 28.2 µM, Cc1ccc(Nc2nc(CSc3nnnn3-c3ccccc3)cc(=O)[nH]2)cc1 22.4 µM, O=C(CSc1ncn[nH]1)Nc1nc(-c2cccc([N+](=O)[O-])c2)cs1 17.8 µM, CNc1ccc(SC#N)cc1 8.91 µM
